Test results as given in PubChem BioAssay AID642 (Vanderbilt High Throughput Screening Facility, 2007).
About 2,000 (91%) of roughly 2,200 compounds were called active.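 The calls were made as follows: active = luminescence in either of two replicates above the same-plate mean plus 3 SD of the low-dose dopamine control; inactive = the rest.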 So high a share suggests a set chosen from earlier hits. A selection follows.

molecular target: D(1A) dopamine receptor (Homo sapiens) (UniProt P21728); assay: D1 receptor positive allosteric modulators, retest, confirmation, cell-based, HEK293 D1, CRE-luciferase, duplicate (AID 642); conditions: dopamine EC30 potentiation, at 10 µM, stronger effect = higher value
Sequence (P21728 whole entry, looked up): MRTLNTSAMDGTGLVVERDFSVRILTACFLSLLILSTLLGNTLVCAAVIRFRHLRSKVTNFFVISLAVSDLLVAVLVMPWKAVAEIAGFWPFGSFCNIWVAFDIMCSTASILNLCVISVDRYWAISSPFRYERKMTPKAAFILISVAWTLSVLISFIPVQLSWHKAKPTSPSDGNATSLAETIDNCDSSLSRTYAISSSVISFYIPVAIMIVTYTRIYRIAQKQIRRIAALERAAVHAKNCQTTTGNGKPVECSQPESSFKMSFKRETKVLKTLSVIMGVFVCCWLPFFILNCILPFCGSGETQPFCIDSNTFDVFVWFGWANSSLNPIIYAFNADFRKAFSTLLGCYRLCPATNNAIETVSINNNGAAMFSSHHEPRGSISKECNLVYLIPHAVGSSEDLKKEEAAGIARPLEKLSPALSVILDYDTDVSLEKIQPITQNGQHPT

For `CCC(=NCc1ccco1)c1c(O)n(Cc2ccccc2)c(=O)[nH]c1=O`, which luminescence is on record?
Its luminescence is 18900 (active).
